Unmarked numbers belong to inactive results. The source made the active and inactive calls. Cut-off read from the data, not from the text of the source: active = fold change permeability below about 0.7 or above about 1.3; inactive = in between.
test: modulators of brain endothelial barrier permeability, primary screen, cell-based, FITC-avidin fluorescence, HTS (AID 1963498); settings: actives lie on both sides; note: test concentration not given here

SMILES	fold change permeability
O=C(O)Cc1c[nH]c2ccc(O)cc12	1.1
O=C(O)C1=CCNCC1	1
CN1CCN(CCCN2c3ccccc3Sc3ccc(Cl)cc32)CC1	1
N[C@@H](Cn1ccc(=O)c(O)c1)C(=O)O	1.8 (active)
Cc1ccc(=O)n(-c2ccccc2)c1	1
CC(/C=C/c1cccc(Oc2ccc(F)cc2)c1)N(O)C(N)=O (centres undefined)	1.1
NCCOc1cc(C(=O)Nc2cc(OCCN)c3ccccc3n2)nc(C(=O)Nc2cc(OCCN)c3ccccc3n2)c1	0.9
C[C@H](C#Cc1ccc(Cc2ccc(F)cc2)s1)N(O)C(N)=O	1.1
NC[C@@H]1O[C@H](O[C@H]2[C@@H](O)[C@H](O[C@@H]3[C@@H](O)[C@H](N)C[C@H](N)[C@H]3O[C@H]3O[C@H](CO)[C@@H](O)[C@H](O)[C@H]3N)O[C@@H]2CO)[C@H](N)[C@@H](O)[C@@H]1O	1
Cc1nc2c(OCc3ccccc3)cccn2c1CC#N	0.9
OC[C@H]1O[C@H]([S-])[C@H](O)[C@@H](O)[C@@H]1O.[Au+]	1.5 (active)
Nc1ncnc2c1nc(Br)n2C1OC2COP(=O)(O)O[C@@H]2C1O (some centres undefined)	1
CC1CCN(CC[C@H]2CCCN2S(=O)(=O)c2cccc(O)c2)CC1	0.7 (active)
C[C@@H](O[C@H]1OCCN(Cc2nn(P(=O)(O)O)c(=O)[nH]2)[C@H]1c1ccc(F)cc1)c1cc(C(F)(F)F)cc(C(F)(F)F)c1	1.4 (active)
CN(C)CCCc1cc(C(=O)Nc2ccc(-c3ccncc3)cc2)ccc1O	1
NCCCNCCSP(=O)(O)O	0.9
O=C(CCNNC(=O)c1ccncc1)NCc1ccccc1	0.8
Cc1ccc(/C(=C\CN2CCCC2)c2ccccn2)cc1	0.8
Cc1c(Cl)cccc1Nc1ncccc1C(=O)O	1.1
O=c1onc2cnc3ccccc3n12	1.1

SMILES	fold change permeability
Cc1ccc(O)c(N=Nc2ccccc2)n1	1.2
CCCN(CC1CC1)c1nc(C)nc(Nc2c(Cl)cc(Cl)cc2Cl)c1Cl	1.3 (active)
C=CC[C@H](N)C(=O)O	1
NC(=O)C(=O)O	0.8
NC(=O)c1cn(Cc2c(F)cccc2F)nn1	0.9
CCOC(=O)C1=C[C@@H](OC(CC)CC)[C@H](NC(C)=O)[C@@H](N)C1	0.8
Nc1ncn([C@@H]2O[C@H](CO)[C@@H](O)[C@H]2O)c(=O)n1	1.1
OC(CCN1CCCCC1)(c1ccccc1)C1CCCCC1 (centres undefined)	0.8
CCCCCN(CCCOC)C(=O)C(CCC(=O)O)NC(=O)c1ccc(Cl)c(Cl)c1 (centres undefined)	1
C[C@]12CCC(=O)C=C1C=C[C@@H]1[C@@H]2CC[C@@]2(C)[C@H]1CC[C@@]21CCC(=O)O1	1.1
COC(=O)c1c(C)[nH]c(C)c1C(=O)c1ccccc1Cc1ccccc1	1.2
CC(=O)O[C@]1(C(C)=O)CC[C@H]2[C@@H]3C=C(Cl)C4=CC(=O)[C@@H]5C[C@@H]5[C@]4(C)[C@H]3CC[C@@]21C	1
NC(N)=Nc1nc(CSCC/C(N)=N/S(N)(=O)=O)cs1	0.9
COc1cc(CC(=O)O)ccc1O	1.1
NC1=NCC2c3ccccc3Cc3ccccc3N12 (centres undefined)	0.8
O=C1OC(=O)C2C3CCC(O3)C12 (centres undefined)	0.9
O=C(Nc1cc(C(F)(F)F)cc(C(F)(F)F)c1)Nc1c(Br)cc(Br)cc1-c1nn[nH]n1	0.9
CNCCC=C1c2ccccc2CCc2ccccc21	1
CCCC[C@@]1(C2CCCC2)Cc2cc(OCC(=O)O)c(Cl)c(Cl)c2C1=O	1.6 (active)

From PubChem BioAssay
